Results as given in PubChem BioAssay AID1117319 (Southern Research Institute, 2015).
Values joined by “and” are separate entries in the source; they are usually repeats but may differ in a detail not shown here. Equal entries are not always repeated. The campaign covered roughly 260,000 compounds. About 1,500 (0.58%) were called active. Not shown: some 5% with an inconclusive outcome. Only a sample is shown. Entries with a potency or affinity are not part of this list. Values without a mark were called inactive.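 Rule for the calls: active = inhibition above a set limit at one or more doses, reproduced on every date tested; inconclusive = results disagree between test dates, or hit never tested in dose response; inactive = the rest.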

Target: Virion infectivity factor (Human immunodeficiency virus type 1 group M subtype B (isolate BH10)) + Virion infectivity factor (Human immunodeficiency virus type 1 group M subtype B (isolate BRU/LAI)) + Virion infectivity factor (Human immunodeficiency virus type 1 group M subtype B (isolate PCV12)) + Virion infectivity factor (Human immunodeficiency virus type 1 group M subtype B (isolate HXB2)) + DNA dC->dU-editing enzyme APOBEC-3G (Homo sapiens) (UniProt P69720+P69721+P69722+P69723+Q9HC16)
Experiment: inhibitors of Vif binding to APOBEC3G peptide, primary screen, biochemical, TR-FRET, GST-Vif 1-94, biotin-A3G peptide, dose response retest (AID 1117319);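 note: Vif residues 1-94 fused to GST binding biotinylated APOBEC3G peptide 110-148; 0% = full assay without inhibitor and 100% = GST in place of GST-Vif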
Details: active compounds read high

SMILES	inhibition
CCOC(=O)c1cc(-c2cccs2)[nH]n1	3.68%
O=C1C(c2ccccc2)c2ccccc2N1Cc1ccccc1 (stereo not drawn)	-2.08%
CCOc1ccc(OCCn2ccnc2)cc1	-0.21%
Cc1nc2ccc(NS(=O)(=O)c3cccc([N+](=O)[O-])c3)cc2s1	-2.07%
O=C(Nc1ccc(N2CCOCC2)cc1)Nc1ccc2nc(-c3ccco3)c(-c3ccco3)nc2c1	16%
OCCCNC(=S)Nc1ccc2nc(-c3ccccn3)c(-c3ccccn3)nc2c1	16.7%
O=C(Nc1ccc2nc(-c3cccs3)c(-c3cccs3)nc2c1)NC1CC1	-3.31%
O=C(Nc1ccc2nsnc2c1)NC1CCCCC1	-12.3%
COCCNC(=O)Nc1ccc2nc(C)sc2c1	3.2%
Cc1nc2ccc(NC(=O)NCCCO)cc2s1	-2.1%
O=C(NCCO)Nc1ccc2nsnc2c1	13.2%
COCCNC(=O)Nc1ccc2nc(-c3cccs3)c(-c3cccs3)nc2c1	13.9%
COc1cc2[nH]c(=O)c(C(=O)NCc3ccc(C)cc3)c(O)c2cc1OC	-8.1%
O=C1NC[C@H](c2ccccc2)N(CCc2cc(C(F)(F)F)cc(C(F)(F)F)c2)C1=O	-3.13%
COC(=O)c1sc2nc(C)c([N+](=O)[O-])c(C)c2c1N	6.2%
CC(C)c1nnc(NC(=O)CC(=O)Nc2ccccc2C(=O)O)s1	15.4%
CCOC(=O)c1c(NC(=O)COC(=O)CCOc2ccc(OCC)cc2)sc(C(=O)N(C)C)c1C	-2.2%
Cc1nc(CC(=O)Nc2nccs2)cs1	-1.06%
COC(=O)C1=C(C(=O)OC)[C@@H]2Nc3ccccc3[C@@]23C[C@@H](C(=O)OC)N=C3N1	0.57%
CN(CC(=O)Nc1ccccc1N1CCOCC1)S(=O)(=O)c1ccc(F)cc1	4.33%
O=C(c1ccc(Cl)cc1)c1cnc(-c2ccc(Cl)cc2)s1	-4.73%
O=C(CCCCl)Nc1c2c(nn1-c1ccccc1)CSC2	-3.73%
Cc1cc2nc(C3CCN(Cc4nnnn4Cc4cccs4)CC3)[nH]c2cc1C	1.05%
COC(=O)C1CC(c2ccccc2)N(c2ccccc2)O1 (stereo not drawn)	-1.63%
CS(=O)(=O)N1CCCC(C(=O)NCCN2CCC(Cc3ccccc3)CC2)C1 (stereo not drawn)	-4.71%

SMILES	inhibition
CS(=O)(=O)N1CCCC(C(=O)NCCCN2CCN(Cc3ccccc3)CC2)C1 (stereo not drawn)	8.72%
COc1ccccc1/C=C/C(=O)OCC(=O)Nc1ccccc1Sc1ccccc1	-5.26%
Cc1cc(C(=O)N(C)Cc2c(F)cccc2Cl)c2ccccc2n1	-2.57%
Cc1ccc(S(=O)(=O)CCC(=O)OCc2cc(C)ccc2C)cc1	4.12%
CCn1c(C)cc(C(=O)CSc2nnc(-c3ccco3)o2)c1C	6.55%
Cc1cc(C(=O)CSc2ncccn2)c(C)n1Cc1ccco1	-2.83%
COc1cccc(/C=C/C(=O)OCC(=O)Nc2cc(S(=O)(=O)N3CCOCC3)ccc2C)c1	-9.36%
CCN(CC(=O)NCc1cccs1)C(=O)c1ccc(S(=O)(=O)Nc2ccccc2Cl)cc1	1.56%
CC(=O)Nc1cccc(NC(=O)COc2ccccc2C)c1	-7.35%
Cc1noc(C)c1COc1cccc(C(=O)N(C)Cc2cccs2)c1	-1.46%
CC1(C)CC(=O)C(N=Nc2ccc(OC(F)F)cc2)=C(O)C1	12.4%
COc1ccc2c(c1O)C(=O)c1ccccc1C2=O	23.1%
Cc1cccc(NC(=O)c2ccc(C)c(S(=O)(=O)N3CCCCC3)c2)n1	2.93%
Cc1ccccc1NC(=O)COC(=O)c1cc(=O)c2ccccc2o1	-5.37%
O=Cc1ccc(O)c(O)c1	0.2%
COc1ccc(/C=N/N=C/c2ccc(OC)c(O)c2)cc1O	-4.01%
Oc1ccc(/C=N/N(c2ccccc2)c2ccccc2)cc1O	26.2%
Oc1ccc(/C=N/N=C/c2ccc(O)cc2)cc1	4.98%
CC(=O)Nc1ccc(N=Cc2ccc(OCc3ccccc3)cc2)cc1	21.2%
NC(N)=N/N=C/c1ccc(OCc2ccccc2)cc1	-2.74%
Cc1nc(SC(C)C(=O)c2c(N)n(C)c(=O)n(C)c2=O)c2c(C)c(C)sc2n1 (stereo not drawn)	-0.67%
CCOc1ccc(NC(=O)C(C)Sc2nnnn2C)cc1 (stereo not drawn)	0.56%
COc1cccc(NC(=O)CN(C)C(=O)CN2C(=O)NC(C)(c3ccc4ccccc4c3)C2=O)c1 (stereo not drawn)	9.34%
Cc1ccc(C)c(NS(=O)(=O)c2ccc(OCC(=O)N3CCCC3)cc2)c1	1.52%
CS(=O)(=O)c1ccc(C(=O)OCC(=O)NC(=O)Cc2ccccc2)cc1	-0.73%

SMILES	inhibition
COc1ccc(-n2c(SCC(C)=O)nc3sc(C)c(C)c3c2=O)cc1	-12.1%
CC(C)(C)c1c(Cl)c(O)c(-c2ccccc2)c(=O)n1-c1ccccc1	11.4%
CCN(c1ccccc1)S(=O)(=O)c1ccc2c(c1)N(C(C)=O)CCS2	-1.04%
COc1ccccc1-c1nn(-c2ccccc2)cc1C(=O)NCC(c1ccco1)N1CCCC1 (stereo not drawn)	1.07%
CCOC(=O)N1CCN(S(=O)(=O)c2ccc(OC)c(Cl)c2Cl)CC1	3.84%
Fc1ccc2c(c1)c1n[nH]c(=S)nc1n2CCc1ccccc1	0.89%
O=C1C=C(Nc2ccccc2)C(=O)c2ccccc21	1.37%
O=C(Nc1ccc2c(c1)C(=O)c1ccccc1-2)c1ccccc1	4.11%
NC(Cc1ccc2nonc2c1)C(=O)O (stereo not drawn)	17.1%
O=C(c1ccccc1)N(Nc1ccccc1)c1ccccc1	11.5%
CC(C)C(=O)NN(C(=O)c1ccccc1)c1ccccc1	-2.08%
COc1ccc2cc(C#N)c(Nc3cccc(F)c3)nc2c1	-0.27%
S=c1[nH]nc(NC2CCCCC2)s1	2.41%
CCOc1cc(C2Nc3ccccc3C(=O)N2c2ccccc2)ccc1O (stereo not drawn)	24.7%
COc1cc(C2Nc3ccccc3C(=O)N2c2ccccc2OC)ccc1O (stereo not drawn)	-3.51%
CCCCOC(=O)c1cccc(NC(=O)CCC(=O)O)c1	-3.12%
NC(=O)c1ncc(C(F)(F)F)cc1Oc1cccnc1	-3.05%
CCN(C(=O)COC(=O)CNC(=O)c1ccc2ccccc2c1)C1CCS(=O)(=O)C1 (stereo not drawn)	11.8%
CCc1ccc(NC(=O)C2CCN(S(C)(=O)=O)CC2)cc1	-4.22%
Cc1ccc(NC(=O)C2CC3CCC2C3)c(Br)c1 (stereo not drawn)	-0.68%
COc1ccc(NC(=O)C(NC(C)=O)C(=O)NCc2ccccc2OC)cc1 (stereo not drawn)	19.8%
Oc1cccc2cc3cccc(O)c3c(O)c12	-5.93%
COc1cc2cccc(OC)c(=O)c2c(O)c1OC	4.6%
CCOC(=O)c1sc(NC(=O)Nc2ccc(F)cc2)nc1C	24.7%
Nc1ccc(N2CCCCC2)c(Cl)c1	19.8%

SMILES	inhibition
Clc1ccccc1CN1CCN(c2ncccn2)CC1	-5.95%
CC1CCC2(CC1)NC(=O)N(CC(=O)NCc1ccc(Cl)cc1)C2=O (stereo not drawn)	-14%
O=C(CNC(=O)c1ccc(Br)cc1)N/N=C/c1ccc[nH]1	-7.5%
Cc1nc2ccccc2n1CC(=O)c1ccccc1	6.29%
Cc1nc2ccccc2c(-c2ccccc2)c1CC(=O)O	-8.12%
CCOC(=O)c1cnc2c(cnn2C)c1Cl	6.51%
COc1cc(OC)c(-c2oc3ccccc3c(=O)c2O)c(OC)c1	4.4%
COc1cc(OC)c2c(c1)OC(c1ccc(OC)c(OC)c1)C(O)C2=O (stereo not drawn)	5.17%
COc1ccc(C(=O)OCCN=C2NS(=O)(=O)c3ccccc32)cc1OC	0.81%
CC12CCCc3c(O)cc(=O)n(c31)-c1ccccc12 (stereo not drawn)	0.05%
Cn1cccc1/C=C1\SC(=S)N(NC(=O)c2ccccc2O)C1=O	27.8%
O=C(NN1C(=O)/C(=C/c2cccs2)SC1=S)c1ccncc1	-1.89%
O=C(NN1C(=O)/C(=C/C=C/c2ccccc2)SC1=S)c1ccncc1	10.1%
COc1cc(/C=C2\SC(=S)N(NC(=O)c3ccccc3O)C2=O)ccc1O	5.15%
CC(/C=C1\SC(=S)N(NS(=O)(=O)c2ccccc2)C1=O)=C\c1ccccc1	-6.38%
O=C1/C(=C/c2cccs2)SC(=S)N1NS(=O)(=O)c1ccccc1	-2.36%
Cc1c(C(=O)NCc2ccccn2)sc2nc(-c3ccc(F)cc3)cn12	0.67%
Cc1ccc(NC(=O)CC2C(=O)NC3CCCCC3N2C(=O)c2ccc(F)cc2)cc1C (stereo not drawn)	1.01% and 26.2%
Cc1nn(Cc2cccc(Oc3ccccc3)c2)c(C)c1NC(=O)NC12CC3CC(CC(C3)C1)C2	-5.96%
Clc1ccc(CSc2cc3c(nn2)-c2ccccc2CC3)cc1Cl	-6.32%
CC1(C(=O)OCC(=O)Nc2ccccc2Cl)CC1(Cl)Cl (stereo not drawn)	-10.2%
Cc1c(Cl)ccc(S(=O)(=O)NCCN2CCOCC2)c1Cl	6.83%
O=CN1CCN(C2CC(=O)N(c3ccc(Br)cc3)C2=O)CC1 (stereo not drawn)	22.2%
